Experimental data taken from PubChem BioAssay (Tox21).
Results filed as inconclusive are left out. The source made the active and inactive calls. Calls follow the shape of the dose curve; as a rule, active = well fitted curve in the direction sought with a large enough effect in the repeat runs; inconclusive = weak or mixed curves; inactive = no such curve, though single readings can be large; an effect the other way counts as inactive or inconclusive.

Columns and labels:
[1] = qHTS RealTime-Glo MT Cell Viability Assay in HEK293 cells - 0 hour (AID 1224880); also: top concentration of the series differs between compounds; nearly all actives have a fitted effect of over 45% in size
Summary of the method: (§1)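 600 cells/well were plated with the nonlytic NanoLuc/prosubstrate reagent, pre-incubated 5 h, then given 23 nL of compound in DMSO. Incubation at 37 C for 40 h, with luminescence from viable-cell-reduced substrate read repeatedly from 0 h.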

[2] = A CellTox Green Cytotoxicity Assay to monitor cytotoxicity in HEK293 cells - 32 hour (AID 1224881); also: nearly all actives have a fitted effect of over 40% in size
Summary of the method: (§2)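 HEK293 cells, 600/well, were preincubated 5 hours and then exposed to compounds at 37 C for up to 40 hours. A cell-impermeant cyanine dye staining dead-cell DNA was read by fluorescence at 0, 8, 16, 24, 32 and 40 h time points.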

[3] = A CellTox Green Cytotoxicity Assay to monitor cytotoxicity in HepG2 cells - 0 hour (AID 1224882); also: nearly all actives have a fitted effect of over 35% in size
Summary of the method: (§3)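 HepG2 cells, 600/well, preincubated 5 h with CellTox Green dye, then exposed to Tox21 compounds in DMSO at 37 C for up to 40 h. Dead-cell DNA fluorescence read at the indicated time point.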

[4] = A CellTox Green Cytotoxicity Assay to monitor cytotoxicity in HepG2 cells - 32 hour (AID 1224883); also: nearly all actives have a fitted effect of over 50% in size
Summary of the method: as §3

[5] = A CellTox Green Cytotoxicity Assay to monitor cytotoxicity in HEK293 cells - 8 hour (AID 1224884); also: nearly all actives have a fitted effect of over 35% in size
Summary of the method: as §2

[6] = qHTS RealTime-Glo MT Cell Viability Assay in HepG2 cells - 16 hour (AID 1224885); also: nearly all actives have a fitted effect of over 50% in size
Summary of the method: (§4)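 HepG2 suspension premixed with RealTime-Glo reagents is plated at 600 cells per well and left 5 h at 37 C/5% CO2. Compounds in DMSO then go in, and bioluminescence reflecting viable cell number is recorded over 40 h.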

[7] = qHTS RealTime-Glo MT Cell Viability Assay in HEK293 cells - 24 hour (AID 1224886); also: top concentration of the series differs between compounds; nearly all actives have a fitted effect of over 50% in size
Summary of the method: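 Reads taken at 0, 8, 16, 24, 32 and 40 h from the same wells. HEK293 cells (600/well) carried RealTime-Glo reagents from seeding, with compound added after a 5 h settle at 37 C.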

[8] = qHTS RealTime-Glo MT Cell Viability Assay in HEK293 cells - 8 hour (AID 1224887); also: top concentration of the series differs between compounds; nearly all actives have a fitted effect of over 50% in size
Summary of the method: as §1

[9] = A CellTox Green Cytotoxicity Assay to monitor cytotoxicity in HEK293 cells - 16 hour (AID 1224888); also: nearly all actives have a fitted effect of over 35% in size
Summary of the method: as §2

[10] = qHTS RealTime-Glo MT Cell Viability Assay in HepG2 cells - 0 hour (AID 1224889); also: nearly all actives have a fitted effect of over 50% in size
Summary of the method: as §4

Measured: Potency

CC(C)(O)C(=O)c1ccc(OCCO)cc1
inactive: all assays above

CSc1ccc(C=O)cc1
inactive: all assays above

Cc1cc(C)cc(OCC2CNC(=O)O2)c1 (centres undefined)
inactive: all assays above

CCCCCN(CCCCC)C(=O)C(CCC(=O)O)NC(=O)c1ccc(Cl)c(Cl)c1 (centres undefined)
inactive: all assays above

OCC(O)[C@@H](O)[C@H](O)[C@H](O)CO[C@H]1O[C@H](CO)[C@@H](O)[C@H](O)[C@H]1O (some centres undefined)
inactive: all assays above

N[C@@H](CS)C(=O)O
inactive: all assays above

O=c1[nH]c(=O)n([C@H]2O[C@H](CO)[C@@H](O)[C@@H]2O)cc1/C=C\Br
inactive: all assays above

COCc1ccc(COC)cc1
inactive: all assays above

CC/C=C\C#N
not listed: [7]
inactive: all other assays above

COc1ccc2cc(C=O)ccc2c1
inactive: all assays above

CN(C)CCOC(c1ccc(Cl)cc1)c1ccccn1 (centres undefined)
inactive: all assays above

NC(=O)c1c(Cl)cccc1Cl
inactive: all assays above
